# Measurements taken from PubChem BioAssay (Tox21).
# Inconclusive results are not listed. Calls of active or inactive are those of the source. Calls come from the whole dose curve; as a rule, active = well fitted activation curve with a large enough effect in the repeat runs; inconclusive = weak or mixed curves, or effect the other way; inactive = no such curve, though single readings can be large or run the other way.
# Assay: qHTS assay to identify small molecule agonists of the estrogen related receptor signaling pathway with the pleiotropic PPARgamma coactivator (PGC) from Tox21 10K library (AID 1224842); note: nearly all actives have a fitted effect of over 15% in size
# Conditions: PGC/ERR reporter cell line, luciferase ONE-Glo, 18 h; series mostly up to 92.4 µM; activation: at the top concentration
# From the text: National Center for Advancing Translational Sciences [NCATS] NIH Chemical Genomics Center [NCGC] U.S. Environmental Protection Agency [EPA] National Institutes of Environmental Health Sciences [NIEHS] National Toxicology Program [NTP] Assay overview: Estrogen related receptors (ERRs), the first orphan nuclear receptors discovered, play an important role in the control of cellular energy metabolism. ERRs are required for high-energy production in response to the environmental challenges. The pleiotropic PPARgamma coactivator (PGC) is a major partner of ERR and a key regulator in energy homeostasis. Together they have been implicated in the etiology of metabolic disorders such as Type 2 diabetes and metabolic syndrome. ERR-alpha was also identified as an adverse marker for breast cancer progression; ERR-alpha-positive tumors have a poor prognosis. To screen and to identify environmental compounds that perturb the PGC/ERR signaling pathways could provide valuable information for potential therapeutic or preventive measures in the treatment of metabolic disease. For identifying PGC/ERR agonists, PGC/ERR cell line (provided by NTP) has been used to screen Tox21 10K library.
# Assay Protocol Summary: The PGC/ERR cells were dispensed at 2,000 cells/5 ul/well in 1536-well white plates using a Multidrop dispenser. After the assay plates were incubated at a 37 C/5% CO2 incubator for 6 hours, 23 nL of compounds dissolved in DMSO, positive and negative controls or DMSO only was transferred to the assay plate by a pin tool. The plates were incubated at 37 C for 18 hours. 4 ul/well of One-Glo reagent was added into the assay plates using a Flying Reagent Dispenser. After 30-minute incubation at room temperature, the luminescence intensity in the plates was measured using a ViewLux plate reader.
# % is set by controls: 0 for no effect and ±100 for the full control effect; potency is the fitted concentration of half-maximal effect.
Structure (SMILES),Potency,activation
C=CC(=O)Nc1cc2c(Nc3ccc(F)c(Cl)c3)ncnc2cc1OCCCN1CCOCC1,3.76 µM (active),–
O=C(c1ccc(O)c(O)c1)c1ccc(O)cc1O,–,-19.7% (inactive)
O=C(Oc1ccccc1)Oc1ccccc1,–,-11.2% (inactive)
Cc1cccc(C(=O)O)c1O,–,-3.01% [at 42.5 µM] (inactive)
CC(C)OC(=O)C(O)(CC(=O)O)CC(=O)O,–,-1.33% (inactive)
O=C(Nc1ccc2c(O)c(N=Nc3ccc(N=Nc4ccc(S(=O)(=O)O)cc4)cc3)c(S(=O)(=O)O)cc2c1)c1ccccc1,–,-17.6% (inactive)
O=C(O)c1cc(=O)c2ccccc2o1,–,0.839% [at 42.5 µM] (inactive)
CCCCCc1ccc(Cl)cc1,–,-3.89% (inactive)
CN(C)Cc1ccccc1O,–,-0.303% (inactive)
C=CC(C)(CCC=C(C)C)OC=O (stereo not given),–,1.59% (inactive)
C=C(CC)C(=O)c1ccc(OCC(=O)O)c(Cl)c1Cl,inactive,–
CCCCCCCCCCCC(=O)OCC(C)OC(=O)CCCCC(=O)O (stereo not given),–,-1.76% [at 42.5 µM] (inactive)
O=C1C(c2[nH]c3ccc(S(=O)(=O)O)cc3c2O)=Nc2ccc(S(=O)(=O)O)cc21,–,-11.5% (inactive)
O=C(O)c1cc(N=Nc2ccc([N+](=O)[O-])cc2)ccc1O,9.51 µM (active),–
O=C1OC2(c3ccc(O)cc3Oc3cc(O)ccc32)c2ccc(N=C=S)cc21,–,-3.66% (inactive)
[Cl][Pt-2]([Cl])([Cl])[Cl],–,-6.64% (inactive)
CC(=O)[C@H]1CC[C@H]2[C@@H]3CCC4=CC(=O)CC[C@]4(C)[C@H]3CC[C@]12C,inactive,–
O=C(O)CCN(C1(C(=O)NO)CCCC1)S(=O)(=O)c1ccc(Oc2ccc(F)cc2)cc1,–,-1.95% (inactive)
Cc1ccc(O)c(O)c1,13.3 µM (active),–
CCC(=O)C(=O)CC,–,-2.17% (inactive)

Structure (SMILES),Potency,activation
Cc1ccc(N/N=c2\c(=O)cc/c(=N\Nc3ccc(S(=O)(=O)O)cc3)c2=O)c(C)c1,–,-9.86% (inactive)
Nc1nc2c(ncn2COCCO)c(=O)[nH]1,–,0.875% [at 42.5 µM] (inactive)
CN1CCN2c3ccccc3Cc3ccccc3C2C1 (stereo not given),–,-5.32% [at 42.5 µM] (inactive)
O=C(O)c1cc(O)c2ccccc2c1O,–,-20.3% (inactive)
Nc1ccc(Oc2ccc(Cl)cc2)cc1,–,3.14% (inactive)
C1CCC(SSC2CCCCC2)CC1,–,1.31% (inactive)
CCOc1ccc2ccccc2c1C(=O)N[C@@H]1C(=O)N2[C@@H]1SC(C)(C)[C@@H]2C(=O)O,–,0.548% [at 42.5 µM] (inactive)
CCCCN(CCCC)CC(O)c1cc(Cl)cc2c1-c1ccc(Cl)cc1/C2=C/c1ccc(Cl)cc1 (stereo not given),–,-1.09% [at 42.5 µM] (inactive)
CCOC(=O)NNc1ccc(N(CC)CC(C)O)nn1 (stereo not given),–,0.828% [at 42.5 µM] (inactive)
Cc1cc(-n2nc3ccc(Cl)cc3n2)c(O)c(C(C)(C)C)c1,–,-1.56% [at 42.5 µM] (inactive)
CC(C)(C)C1CCC(=O)CC1,–,0.186% (inactive)
OCC(F)(F)F,–,0.0474% (inactive)
Cc1cccc2cccnc12,–,2.44% (inactive)
Cc1cc(=O)oc2cc(O)cc(O)c12,–,-12.6% (inactive)
COC1=C(OC)C(=O)C(CCCCCCCCCCO)=C(C)C1=O,–,-7.93% [at 42.5 µM] (inactive)
O=S(=O)(O)c1ccc(Nc2nc(Nc3ccc(/C=C/c4ccc(Nc5nc(Nc6ccc(S(=O)(=O)O)cc6)nc(N(CCO)CCO)n5)cc4S(=O)(=O)O)c(S(=O)(=O)O)c3)nc(N(CCO)CCO)n2)cc1,–,0.437% [at 42.5 µM] (inactive)
COc1cc(S(=O)(=O)O)c(C)cc1N=Nc1c(O)ccc2cc(S(=O)(=O)O)ccc12,–,-11.5% (inactive)
Cc1ccc(-c2ccccc2)cc1,–,-2.1% (inactive)
Nc1ccc(NCCO)c([N+](=O)[O-])c1,–,-7.46% (inactive)
O=C(O)O,0.264 µM (active),–
